Outcome and AC50 data for four molecules are collected here from PubChem BioAssay (EPA / NIEHS).

Assay [1] has as its target Glucocorticoid receptor (Homo sapiens) (UniProt P04150). Put plainly: ATG_GR_TRANS: Attagene TRANS-FACTORIAL HepG2 Assay for human Glucocorticoid Receptor (GR) (AID 2282978; active = hit-call score of the fitted dose curve at least 0.9, where 1 is the maximum;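 also: activators score as hits since higher reporter transcript over DMSO is fitted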). The conditions noted are these: HepG2 Attagene TRANS GR reporter, mRNA transcription. Put shortly:
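In this trans-factorial format, exogenous NR-GAL4 chimeric proteins in transfected HepG2 cells regulate GAL4-UAS reporter transcription. After 24 h treatment, reporter mRNA induction relative to DMSO is read by RT-PCR and capillary electrophoresis.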

The target of assay [2] is Bile acid receptor (Homo sapiens) (UniProt Q96RI1). The assay can be described thus: ATG_FXR_TRANS: Attagene TRANS-FACTORIAL HepG2 Assay for Farnesoid X Receptor (FXR) (AID 2282979; active = hit-call score of the fitted dose curve at least 0.9, where 1 is the maximum;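 also: hits raise reporter mRNA above DMSO so AC50 marks FXR activation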). Conditions: HepG2 Attagene TRANS FXR-GAL4 reporter transcription. The method in brief: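 HepG2 cells transiently transfected with reporter constructs in which a chimeric FXR-GAL4 protein drives a GAL4-UAS reporter; 24 h compound exposure. Reporter mRNA measured by RT-PCR, FAM labelling, HpaI digestion and capillary electrophoresis; gain-of-signal versus DMSO.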

For assay [3], the target named is Oxysterols receptor LXR-alpha (Homo sapiens) (UniProt Q13133). The assay can be described thus: ATG_LXRa_TRANS: Attagene TRANS-FACTORIAL HepG2 Assay for human Liver X Receptor alpha (LXRa) (AID 2282980; active = hit-call score of the fitted dose curve at least 0.9, where 1 is the maximum). The conditions noted are these: HepG2 Attagene TRANS reporter, LXRa transactivation. Put shortly: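 HepG2 cells were transiently transfected with multiplexed reporter units driven by chimeric LXRa–GAL4 fusion proteins, then dosed for 24 h. Reporter mRNA was quantified by RT-PCR, fluorescent labelling and capillary electrophoresis; gain of signal fitted against DMSO baseline.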

Assay [4] deals with Hepatocyte nuclear factor 4-alpha (Homo sapiens) (UniProt P41235). The assay can be described thus: ATG_HNF4a_TRANS: Attagene TRANS-FACTORIAL HepG2 Assay for human Hepatocyte Nuclear Factor 4 alpha (HNF4a) (AID 2282982; active = hit-call score of the fitted dose curve at least 0.9, where 1 is the maximum). Conditions: HepG2 HNF4a transactivation reporter, mRNA readout. Put shortly:
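Cells used were human HepG2, transiently carrying GAL4-UAS reporter units read out against exogenous NR-GAL4 chimeras. Reporter transcript levels after 24 h dosing were quantified by fluorescent RT-PCR and capillary electrophoresis.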

Assay [5] in a line: ATG_M_06_TRANS: Attagene TRANS-FACTORIAL HepG2 Assay for M06 Transcription Factor (Internal Marker) (AID 2282983; active = hit-call score of the fitted dose curve at least 0.9, where 1 is the maximum). The conditions noted are these: HepG2 Attagene TRANS M06 internal marker reporter. The method in brief: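 HepG2 cells transiently transfected with multiplexed GAL4-UAS reporter transcription units; after 24 h compound exposure, reporter mRNA measured by RT-PCR, FAM-labelled primer extension, HpaI digestion and capillary electrophoresis. Gain-of-signal fitted versus DMSO baseline; background control readout.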

Assay [6] in a line: ATG_M_32_TRANS: Attagene TRANS-FACTORIAL HepG2 Assay for M32 Transcription Factor (Internal Marker) (AID 2282984; active = hit-call score of the fitted dose curve at least 0.9, where 1 is the maximum). The conditions noted are these: HepG2 Attagene TRANS M32 internal marker reporter. Put shortly:
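Human hepatoma HepG2, transient MRTU transfection, 24 h treatment. RNA → RT-PCR → fluorescent primer extension → HpaI digest (2 h, 37 C) → CE. Positive-direction fit vs DMSO.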

Assay [7] has as its target Transcriptional activator Myb (Homo sapiens) (UniProt P10242). Put plainly: ATG_Myb_CIS: Attagene CIS-FACTORIAL HepG2 Assay for human Myeloblastosis (Myb) Proto-Oncogene Transcription Factor (AID 2282986). Conditions: HepG2 Attagene CIS-FACTORIAL Myb reporter transcription; actives raise or lower the signal. The method in brief:
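Steps: transfect HepG2 with cis-regulated reporter units; dose with chemical for 24 h; isolate RNA, reverse-transcribe, PCR-amplify and FAM-label reporter sequences; digest with HpaI; resolve by capillary electrophoresis. Activity fitted in both directions relative to DMSO.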

For assay [8], the target named is Nuclear respiratory factor 1 (Homo sapiens) (UniProt Q16656). Put plainly: ATG_NRF1_CIS: Attagene CIS-FACTORIAL HepG2 Assay for human Nuclear Respiratory Factor 1 (NRF1) Orphan Gene (AID 2282987). Conditions: HepG2 NRF1 cis-element reporter, Attagene multiplex; actives raise or lower the signal. The method in brief: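 Fluorescence intensity of labelled reporter cDNA fragments, resolved by capillary electrophoresis, served as readout for NRF1 cis-element activity. Transiently transfected HepG2 cells were dosed for 24 hours; activity in either direction was fitted against DMSO negative control.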

Assay [9] is described as follows: ATG_NFI_CIS: Attagene CIS-FACTORIAL HepG2 Assay for human Nuclear Factor I (NFI) (AID 2282989). The conditions noted are these: HepG2 cis-regulatory reporter, NFI response element transcription; actives raise or lower the signal. The method in brief:
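Endogenous TF activity in HepG2 cells transiently transfected with cis-element-driven multiplexed reporter units, read 24 h after dosing. Reporter mRNA quantified by RT-PCR, 6-FAM labelling, HpaI digestion and capillary electrophoresis; bidirectional fit versus DMSO.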

Assay [10] deals with Myc proto-oncogene protein (Homo sapiens) (UniProt P01106). The assay can be described thus: ATG_Myc_CIS: Attagene CIS-FACTORIAL HepG2 Assay for human Myelocytomatosis (Myc) Proto-Oncogene Transcription Factor (AID 2282990). Conditions: HepG2, Attagene cis-reporter transcription factor activity; actives raise or lower the signal. Put shortly:
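HepG2 cells transiently transfected with multiple cis-promoter-driven reporter transcription units, so endogenous TF activity is read. After 24 h compound exposure, reporter mRNA was quantified by RT-PCR, 6-FAM labelling, HpaI digestion and capillary electrophoresis; bidirectional fit versus DMSO.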

The nature of assay [11]: ATG_NF_kB_CIS: Attagene CIS-FACTORIAL HepG2 Assay for human Nuclear Factor Kappa B (NF-kB) (AID 2282991). The conditions noted are these: HepG2 Attagene cis-factorial NF-kB reporter mRNA; actives raise or lower the signal. The method in brief:
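Endogenous transcription factor activity in HepG2 was captured via cis-regulated reporter constructs; after 24 h dosing, reporter mRNA was reverse-transcribed, amplified, fluorescently labelled and sized by capillary electrophoresis, with activity fitted bidirectionally relative to DMSO.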

Assay [12] is described as follows: ATG_NRF2_ARE_CIS: Attagene CIS-FACTORIAL HepG2 Assay for human Nuclear Factor Erythroid 2 Related Factor 2 (NFR2) response to Antioxidant Response Elements (ARE) (AID 2282992).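 As to AC50: reporter mRNA level measured by RT-PCR and capillary electrophoresis fluorescence.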 The conditions noted are these: HepG2 Attagene ARE/NRF2 reporter, transcription factor activity; actives raise or lower the signal. The method in brief:
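HepG2 cells transiently transfected with multiplexed cis-element reporter constructs, 24 h after chemical dosing; reporter mRNA quantified by RT-PCR, fluorescent primer extension, HpaI digestion and capillary electrophoresis. Bidirectional fit relative to DMSO.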

Assay [13] in a line: ATG_Oct_MLP_CIS: Attagene CIS-FACTORIAL HepG2 Assay for human Octamer-Binding Transcription Factor (Oct) (AID 2282993). The conditions noted are these: HepG2 Attagene cis-factorial Oct reporter, mRNA; actives raise or lower the signal. Put shortly:
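HepG2 cells transiently transfected with cis-element-driven reporter transcription units (endogenous TF activity); 24 h compound exposure. Reporter mRNA quantified by RT-PCR, 6-FAM labelling, HpaI digestion and capillary electrophoresis; bidirectional fit versus DMSO baseline.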

Assay [14] deals with Cellular tumor antigen p53 (Homo sapiens) (UniProt P04637). The assay can be described thus: ATG_p53_CIS: Attagene CIS-FACTORIAL HepG2 Assay for human p53 Transcription Factor (AID 2282994). The conditions noted are these: HepG2 p53 cis-element reporter, Attagene mRNA; actives raise or lower the signal. The method in brief:
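HepG2 cells transiently transfected with cis-regulated multiple reporter transcription units, dosed 24 h. Reporter mRNA measured by RT-PCR, 6-FAM primer extension, HpaI digestion and capillary electrophoresis; bidirectional fit relative to DMSO.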

For assay [15], the target named is Oxysterols receptor LXR-beta (Homo sapiens) (UniProt P55055). Put plainly: ATG_LXRb_TRANS: Attagene TRANS-FACTORIAL HepG2 Assay for human Liver X Receptor beta (LXRb) (AID 2282981; active = hit-call score of the fitted dose curve at least 0.9, where 1 is the maximum). The conditions noted are these: HepG2 Attagene TRANS GAL4-LXRb reporter, mRNA. The method in brief:
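In this TRANS format, exogenous chimeric NR-Gal4 protein activity, not endogenous factors, drives reporter expression in transfected human HepG2 cells. Exposure lasted 24 h; reporter mRNA was read by fluorescent capillary electrophoresis.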

Assay [16] addresses Nuclear receptor subfamily 4 group A member 2 (Homo sapiens) (UniProt P43354). The assay can be described thus: ATG_NURR1_TRANS: Attagene TRANS-FACTORIAL HepG2 Assay for human Nuclear Receptor Related Protein 1 (NURR1) (AID 2282985; active = hit-call score of the fitted dose curve at least 0.9, where 1 is the maximum). Conditions: HepG2 Attagene TRANS reporter, mRNA readout. Put shortly:
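After 24 h chemical dosing, total RNA from transiently transfected HepG2 cells was reverse-transcribed and reporter cDNA PCR-amplified, FAM-labelled and analysed by capillary electrophoresis. Activity fitted in positive direction, DMSO as negative control.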

Assay [17] can be described thus: BSK_3C_TissueFactor: BioMAP Diversity Plus: 3C Assay for Tissue Factor Biomarker Activity (AID 2282997). The conditions noted are these: BioMAP 3C HUVEC, tissue factor biomarker readout; actives raise or lower the signal. The method in brief:
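Primary human umbilical vein endothelial cells in the 3C system were exposed to test chemical for 24 h, then Tissue Factor measured by ELISA. Activity was fitted bidirectionally against DMSO as negative control and baseline.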

Assay [18] in a line: BSK_3C_uPAR: BioMAP Diversity Plus: 3C Assay for Urokinase-type plasminogen activator receptor (uPAR) Biomarker Activity (AID 2282998). Conditions: BioMAP 3C HUVEC, uPAR biomarker ELISA; actives raise or lower the signal. Put shortly: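 Primary human umbilical vein endothelial cells, 3C system; surface uPAR measured by ELISA 24 h after dosing. Cytotoxicity via SRB total protein in parallel cultures; bidirectional fit against DMSO.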

Assay [19] is described as follows: BSK_3C_VCAM1: BioMAP Diversity Plus: 3C Assay for Vascular cell adhesion molecule 1 (VCAM1) Biomarker Activity (AID 2282999). The conditions noted are these: BioMAP 3C HUVEC, VCAM1 ELISA, cytokine-stimulated; actives raise or lower the signal. Put shortly:
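Human umbilical vein endothelial cells were dosed with compound for 24 h, after which cell-surface VCAM-1 was quantified by ELISA. Bidirectional curve fitting used DMSO as negative control and activity baseline.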

Inconclusive results are not listed. The source made the active and inactive calls. The calls were made as follows, unless noted: active = hit-call score of the fitted dose curve at least 0.9, where 1 is the maximum; inactive = score below 0.9.

Cellular tumor antigen p53 (Homo sapiens), sequence (P04637 whole entry, looked up): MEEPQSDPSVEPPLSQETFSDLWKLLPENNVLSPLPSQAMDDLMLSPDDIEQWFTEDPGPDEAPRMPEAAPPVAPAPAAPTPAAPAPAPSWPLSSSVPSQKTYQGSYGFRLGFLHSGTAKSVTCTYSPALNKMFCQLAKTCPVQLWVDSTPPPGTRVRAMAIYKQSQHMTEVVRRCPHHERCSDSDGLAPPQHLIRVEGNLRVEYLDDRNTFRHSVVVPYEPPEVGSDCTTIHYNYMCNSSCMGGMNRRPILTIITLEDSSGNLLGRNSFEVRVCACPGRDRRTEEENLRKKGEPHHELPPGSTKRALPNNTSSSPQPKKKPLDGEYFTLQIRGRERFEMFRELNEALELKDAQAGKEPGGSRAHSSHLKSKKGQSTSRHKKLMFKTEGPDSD
Myc proto-oncogene protein (Homo sapiens), sequence (P01106 whole entry, looked up): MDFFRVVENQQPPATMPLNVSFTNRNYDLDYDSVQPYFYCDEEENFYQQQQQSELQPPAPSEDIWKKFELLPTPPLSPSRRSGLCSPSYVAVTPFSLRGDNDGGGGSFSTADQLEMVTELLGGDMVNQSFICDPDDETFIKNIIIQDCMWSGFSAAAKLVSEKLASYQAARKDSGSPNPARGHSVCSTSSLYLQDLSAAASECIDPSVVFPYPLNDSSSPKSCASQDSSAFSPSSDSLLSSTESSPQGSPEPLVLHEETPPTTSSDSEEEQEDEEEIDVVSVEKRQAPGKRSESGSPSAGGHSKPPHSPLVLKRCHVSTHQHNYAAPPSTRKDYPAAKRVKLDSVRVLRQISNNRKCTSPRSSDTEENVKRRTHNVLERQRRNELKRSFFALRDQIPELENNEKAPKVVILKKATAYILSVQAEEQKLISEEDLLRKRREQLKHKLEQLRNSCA
Glucocorticoid receptor (Homo sapiens), sequence (P04150 whole entry, looked up, the tested form may be a part): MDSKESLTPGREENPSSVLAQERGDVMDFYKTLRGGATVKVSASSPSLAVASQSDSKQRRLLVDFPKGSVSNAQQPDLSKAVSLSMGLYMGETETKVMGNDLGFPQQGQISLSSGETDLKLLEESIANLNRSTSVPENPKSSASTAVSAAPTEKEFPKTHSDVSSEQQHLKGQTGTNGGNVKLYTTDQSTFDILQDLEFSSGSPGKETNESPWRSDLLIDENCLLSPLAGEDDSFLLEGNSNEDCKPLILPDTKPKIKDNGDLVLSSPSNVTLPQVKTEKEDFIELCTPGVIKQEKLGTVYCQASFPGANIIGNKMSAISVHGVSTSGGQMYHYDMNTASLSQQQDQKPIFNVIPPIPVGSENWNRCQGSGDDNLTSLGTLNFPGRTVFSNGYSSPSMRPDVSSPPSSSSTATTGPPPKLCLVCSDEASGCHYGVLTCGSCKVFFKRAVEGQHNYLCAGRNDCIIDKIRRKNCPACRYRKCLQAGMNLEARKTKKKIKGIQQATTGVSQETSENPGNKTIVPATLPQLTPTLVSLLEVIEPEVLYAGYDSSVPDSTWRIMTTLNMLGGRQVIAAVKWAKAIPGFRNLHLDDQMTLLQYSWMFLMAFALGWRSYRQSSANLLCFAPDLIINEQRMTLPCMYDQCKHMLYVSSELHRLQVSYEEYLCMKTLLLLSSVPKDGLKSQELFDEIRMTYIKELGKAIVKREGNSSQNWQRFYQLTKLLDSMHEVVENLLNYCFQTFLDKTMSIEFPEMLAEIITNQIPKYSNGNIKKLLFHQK
Transcriptional activator Myb (Homo sapiens), sequence (P10242 whole entry, looked up): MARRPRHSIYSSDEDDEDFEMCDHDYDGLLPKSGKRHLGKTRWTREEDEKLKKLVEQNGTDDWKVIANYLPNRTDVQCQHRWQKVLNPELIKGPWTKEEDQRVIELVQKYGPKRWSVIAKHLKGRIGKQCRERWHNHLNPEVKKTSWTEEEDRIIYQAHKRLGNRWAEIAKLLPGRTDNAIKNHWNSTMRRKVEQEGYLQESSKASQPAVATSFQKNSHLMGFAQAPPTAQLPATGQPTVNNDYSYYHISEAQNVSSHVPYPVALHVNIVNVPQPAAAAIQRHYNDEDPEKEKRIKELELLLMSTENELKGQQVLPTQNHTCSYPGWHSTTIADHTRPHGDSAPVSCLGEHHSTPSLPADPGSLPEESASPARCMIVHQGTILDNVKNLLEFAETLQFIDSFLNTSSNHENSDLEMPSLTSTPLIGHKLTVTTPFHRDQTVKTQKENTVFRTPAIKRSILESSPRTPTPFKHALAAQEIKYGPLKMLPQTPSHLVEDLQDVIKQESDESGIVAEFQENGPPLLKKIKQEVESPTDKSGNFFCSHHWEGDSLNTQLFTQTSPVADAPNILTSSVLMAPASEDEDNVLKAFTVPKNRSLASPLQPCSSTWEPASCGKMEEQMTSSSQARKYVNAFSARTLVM
Hepatocyte nuclear factor 4-alpha (Homo sapiens), sequence (P41235 whole entry, looked up, the tested form may be a part): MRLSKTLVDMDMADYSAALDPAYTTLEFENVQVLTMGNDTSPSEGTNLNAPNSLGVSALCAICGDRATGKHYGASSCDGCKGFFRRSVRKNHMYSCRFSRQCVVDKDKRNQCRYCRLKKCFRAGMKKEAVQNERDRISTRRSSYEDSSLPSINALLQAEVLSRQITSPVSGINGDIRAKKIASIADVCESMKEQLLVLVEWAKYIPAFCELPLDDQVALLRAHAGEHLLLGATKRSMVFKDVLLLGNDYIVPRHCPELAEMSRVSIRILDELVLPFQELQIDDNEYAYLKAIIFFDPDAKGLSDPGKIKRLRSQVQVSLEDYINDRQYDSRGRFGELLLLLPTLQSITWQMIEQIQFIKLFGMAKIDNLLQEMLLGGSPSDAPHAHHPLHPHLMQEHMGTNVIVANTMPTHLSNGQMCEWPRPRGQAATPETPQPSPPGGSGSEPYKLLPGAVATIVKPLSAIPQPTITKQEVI
Oxysterols receptor LXR-alpha (Homo sapiens), sequence (Q13133 whole entry, looked up, the tested form may be a part): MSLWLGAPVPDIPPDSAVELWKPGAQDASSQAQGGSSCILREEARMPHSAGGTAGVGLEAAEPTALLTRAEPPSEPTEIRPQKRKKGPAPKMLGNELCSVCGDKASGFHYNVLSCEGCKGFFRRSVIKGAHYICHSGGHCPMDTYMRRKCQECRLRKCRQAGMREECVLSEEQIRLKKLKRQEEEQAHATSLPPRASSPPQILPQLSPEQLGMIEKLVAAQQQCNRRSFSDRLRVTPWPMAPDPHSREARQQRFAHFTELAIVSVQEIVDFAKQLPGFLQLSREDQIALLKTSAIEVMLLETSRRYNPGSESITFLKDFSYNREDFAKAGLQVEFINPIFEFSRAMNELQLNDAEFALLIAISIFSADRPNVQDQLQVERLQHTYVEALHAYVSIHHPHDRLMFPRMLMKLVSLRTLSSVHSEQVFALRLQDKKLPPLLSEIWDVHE
Bile acid receptor (Homo sapiens), sequence (Q96RI1 whole entry, looked up, the tested form may be a part): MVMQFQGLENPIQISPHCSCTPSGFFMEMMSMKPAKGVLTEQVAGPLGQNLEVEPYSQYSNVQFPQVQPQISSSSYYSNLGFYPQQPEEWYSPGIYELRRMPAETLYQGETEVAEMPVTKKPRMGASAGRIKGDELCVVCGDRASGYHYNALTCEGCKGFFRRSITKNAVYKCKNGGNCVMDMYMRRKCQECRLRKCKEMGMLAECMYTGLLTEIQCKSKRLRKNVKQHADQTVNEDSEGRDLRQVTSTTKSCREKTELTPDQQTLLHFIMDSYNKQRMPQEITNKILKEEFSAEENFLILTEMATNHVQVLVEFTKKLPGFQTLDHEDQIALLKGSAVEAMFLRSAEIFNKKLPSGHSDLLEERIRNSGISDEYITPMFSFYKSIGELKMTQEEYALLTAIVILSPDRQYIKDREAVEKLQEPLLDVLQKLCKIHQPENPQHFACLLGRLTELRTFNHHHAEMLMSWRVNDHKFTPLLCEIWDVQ
Nuclear respiratory factor 1 (Homo sapiens), sequence (Q16656 whole entry, looked up, the tested form may be a part): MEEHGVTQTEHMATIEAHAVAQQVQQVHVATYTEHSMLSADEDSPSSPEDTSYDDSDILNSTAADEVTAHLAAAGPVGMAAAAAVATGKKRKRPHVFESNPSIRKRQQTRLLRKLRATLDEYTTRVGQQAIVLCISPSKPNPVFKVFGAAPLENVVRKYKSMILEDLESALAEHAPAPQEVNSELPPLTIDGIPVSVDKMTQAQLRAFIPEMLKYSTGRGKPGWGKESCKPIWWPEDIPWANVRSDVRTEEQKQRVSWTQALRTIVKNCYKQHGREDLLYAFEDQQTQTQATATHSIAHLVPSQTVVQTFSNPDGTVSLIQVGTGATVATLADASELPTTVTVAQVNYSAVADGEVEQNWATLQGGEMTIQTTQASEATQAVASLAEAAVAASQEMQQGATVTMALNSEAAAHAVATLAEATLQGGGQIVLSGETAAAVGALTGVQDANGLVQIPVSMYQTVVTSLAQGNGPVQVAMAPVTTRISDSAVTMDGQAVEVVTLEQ
Nuclear receptor subfamily 4 group A member 2 (Homo sapiens), sequence (P43354 whole entry, looked up): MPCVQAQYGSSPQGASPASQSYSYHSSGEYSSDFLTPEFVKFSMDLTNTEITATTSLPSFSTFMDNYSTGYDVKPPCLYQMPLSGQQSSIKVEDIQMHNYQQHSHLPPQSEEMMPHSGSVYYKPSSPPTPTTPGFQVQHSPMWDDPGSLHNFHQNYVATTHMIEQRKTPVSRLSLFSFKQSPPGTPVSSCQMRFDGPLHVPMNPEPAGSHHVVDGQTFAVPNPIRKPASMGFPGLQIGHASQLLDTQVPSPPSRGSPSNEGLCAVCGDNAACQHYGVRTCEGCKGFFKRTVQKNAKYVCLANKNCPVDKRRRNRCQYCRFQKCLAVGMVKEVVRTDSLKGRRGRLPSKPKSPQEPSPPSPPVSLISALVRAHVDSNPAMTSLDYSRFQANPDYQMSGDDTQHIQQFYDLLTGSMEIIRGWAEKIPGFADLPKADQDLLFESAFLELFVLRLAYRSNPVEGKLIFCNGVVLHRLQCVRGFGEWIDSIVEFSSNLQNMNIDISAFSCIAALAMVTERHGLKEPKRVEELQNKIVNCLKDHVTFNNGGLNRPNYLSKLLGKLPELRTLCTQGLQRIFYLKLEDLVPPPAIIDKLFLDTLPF

`O=S(=O)(c1ccc(O)cc1)c1ccc(O)cc1`: the molecule was called inactive in assay [1], in assay [2], in assay [3], in assay [4], in assay [5] and in [6]. Further, the call in assay [7], in assay [8], in assay [9], in assay [10], in assay [11] and in assay [12] was inactive. For the same molecule, the molecule was classed as inactive in assay [13] and in [14].
For `CC1=C(C(=O)Nc2ccccc2)S(=O)(=O)CCO1`, the molecule was called inactive in assay [1], in assay [2], in [3], in assay [15], in assay [4] and in assay [5]. Also, the molecule was classed as inactive in assay [16], in assay [7], in assay [8], in [9], in assay [10] and in assay [13]. The half-maximal activity concentration (AC50) in [11] was 122 µM (active); in assay [12] it was 2.92 µM (active); in assay [14] it was 58 µM (active).
Turning to `N#Cc1ccc(O)cc1`, the outcome in assay [1], in [2], in [4], in assay [5], in assay [6] and in assay [16] was inactive. The molecule was called inactive in assay [7], in assay [8], in assay [9], in assay [10], in [11] and in assay [12]. Besides, the outcome in [13] and in [14] was inactive.
Take `CCOP(=S)(OCC)SCS(=O)(=O)CC`: the molecule was called inactive in assay [1], in assay [2], in assay [3], in [4], in assay [5] and in assay [6]. Also, the outcome in assay [7], in [8], in [9], in assay [10], in assay [11] and in [12] was inactive. In addition, the molecule was classed as inactive in [13], in assay [14], in assay [17], in assay [18] and in assay [19].
